Out of some 190,000 compounds screened, about 810 (0.43%) were called active. No stated cut-off is given here; in the data, active means inhibition above about 50%; inactive means the rest. For the sample, actives were picked, then their nearest neighbours and some compounds at random.
What follows are compounds tested against Mannose-6-phosphate isomerase (Homo sapiens) (UniProt P34949) (assay: MPI enzyme activity inhibition – biochemical, fluorescence intensity, coupled assay, primary screen (AID 1209;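 further: plate controls were DMSO vehicle for no effect and wells lacking substrate for full effect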)). Details: purified PMI enzyme, at 20 µM, hits give high values.
Sequence of Mannose-6-phosphate isomerase (Homo sapiens) (P34949 whole entry, looked up): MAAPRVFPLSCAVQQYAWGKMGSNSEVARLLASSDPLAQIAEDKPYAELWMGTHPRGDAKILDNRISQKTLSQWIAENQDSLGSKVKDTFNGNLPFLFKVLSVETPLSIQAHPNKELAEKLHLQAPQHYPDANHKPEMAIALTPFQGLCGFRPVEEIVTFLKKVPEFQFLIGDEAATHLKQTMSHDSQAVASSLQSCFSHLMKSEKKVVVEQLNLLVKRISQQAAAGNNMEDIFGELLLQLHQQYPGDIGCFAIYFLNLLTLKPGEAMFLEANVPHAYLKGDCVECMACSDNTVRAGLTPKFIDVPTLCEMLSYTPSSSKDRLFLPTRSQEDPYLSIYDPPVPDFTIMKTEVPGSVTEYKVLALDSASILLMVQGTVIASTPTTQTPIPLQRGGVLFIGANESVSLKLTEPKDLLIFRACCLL

Compound	inhibition
CCOC(=O)c1c(C)oc2c1c(C=NCC1CCCO1)c(O)c1ccccc12 (stereo not drawn)	63.6% (active)
Cc1c(C(=O)N2CCN(c3ccccc3F)CC2)sc2ncn(CC(=O)N3CCOCC3)c(=O)c12	-1.6% (inactive)
O=C1Nc2ccc([N+](=O)[O-])cc2C1=Nc1cccc(CO)c1	56.8% (active)
C[C@]12CC[C@@H]3c4ccc(O)cc4CC[C@H]3[C@@H]1CC[C@@H]2O	-5.7% (inactive)
O=C(Cn1cnc2ccccc2c1=O)NCc1ccc2c(c1)OCO2	2% (inactive)
COC(=O)c1ccc[n+](CC(=O)c2ccc(Br)cc2)c1	-34.8% (inactive)
O=C(Nc1cccc(S(=O)(=O)N2CCCC2)c1)c1ccc2ccccc2n1	10% (inactive)
Cc1sc(NC(=O)c2ccccc2)c(C(=O)c2ccccc2)c1C	57.2% (active)
O=C(/C=C/c1ccc(S(=O)(=O)NCc2ccco2)cc1)NCc1cccc(Cl)c1	0.4% (inactive)
Nc1nnc(-c2ccncc2)s1	13.4% (inactive)
O=C(CCN1CCN(c2ccccc2F)CC1)c1ccc(Br)cc1	59.8% (active)
CCOc1cc(C(=S)N2CCOCC2)ccc1O	66.8% (active)
CC1Cc2ccccc2N1C(=O)CSc1nnc(-c2ccc(S(=O)(=O)N3CCOCC3)cc2)n1C (stereo not drawn)	-0.3% (inactive)
CCOC(=O)c1c(NC(=O)Nc2ccc(Cl)cc2)sc(C)c1C	2.4% (inactive)
COC(=O)Cn1c(=O)n(CCc2ccccc2)c(=O)c2c3c(sc21)CCCC3	23% (inactive)
COc1cccc(Nc2nc(CC(C)=O)ns2)c1	-2% (inactive)
COC(=O)c1cc(=O)nc2sc(-c3cccs3)nn12	7.5% (inactive)
S=c1[nH]nc(Cc2ccc(Br)cc2)n1/N=C/c1ccc(Cl)cc1	51.1% (active)
CO[C@H]1C=CO[C@@]2(C)Oc3c(C)c(O)c4c(O)c(c5c(nc6cc(C)ccn65)c4c3C2=O)NC(=O)C(C)=CC=C[C@H](C)[C@H](O)[C@@H](C)[C@@H](O)[C@@H](C)[C@H](OC(C)=O)[C@@H]1C	13.9% (inactive)
Oc1ccc(/C=N/NC(=S)Nc2cccnc2)c(O)c1	-1.2% (inactive)
Cc1ccc2cc(N)ccc2n1	45.2% (inactive)
CC(C)(CNS(C)(=O)=O)SCc1ccc(Cl)cc1	-12.2% (inactive)
CCOC(=O)c1oc2ccccc2c1NC(=O)CN1CCOCC1	-0.8% (inactive)
CC(C)OC(=O)c1cccc(C(=O)Oc2ccccc2)n1	-3.1% (inactive)
CC(=O)c1cn(CCCCCCCn2cc(C(C)=O)c(=O)[nH]c2=O)c(=O)[nH]c1=O	1.5% (inactive)

Compound	inhibition
CCOC(=O)c1cnc2c(ccc3ccccc32)c1NCCO	103% (active)
CCOC(=O)c1c(C)oc2c1cc(O)c1ccccc12	13.4% (inactive)
COc1ccc(S(=O)(=O)N2CCCC(C(=O)NCc3ccccn3)C2)cc1Cl (stereo not drawn)	62.4% (active)
O=C(Oc1ccc(-c2cnc3ccccc3n2)cc1)c1ccco1	0.2% (inactive)
O=C1CC(Sc2ncn[nH]2)C(=O)N1c1ccccc1 (stereo not drawn)	42.6% (inactive)
O=C(CN1C(=O)c2ccccc2S1(=O)=O)Nc1ccc(S(=O)(=O)N2CCCCCC2)cc1	18.7% (inactive)
O=C1NC(=O)/C(=C/c2ccc(O)cc2)S1	-8.7% (inactive)
N#CCCn1cc(/C=N/NC(N)=S)c(-c2ccc(-c3ccccc3)cc2)n1	21.7% (inactive)
Cc1ccc(C(=O)CC2(O)C(=O)N(C)c3ccccc32)s1 (stereo not drawn)	8.1% (inactive)
CCOC(=O)N1CCN(S(=O)(=O)c2cc(C)c(C)cc2C)CC1	-3.8% (inactive)
CCCCNC(=S)NNC(=O)c1csc(C)c1CC	-8.1% (inactive)
Cc1ccc(OC(=O)c2cccc(C(=O)Oc3ccc(C)cc3)n2)cc1	11.1% (inactive)
CCOC(=O)c1ccccc1NC(=O)COC(=O)c1ccc(C)c(S(=O)(=O)N2CCOCC2)c1	6.5% (inactive)
COc1ccc(-c2nc(CN3CCC(c4ccccc4)CC3)c(C)o2)cc1OC	12.5% (inactive)
CCOC(=O)C1C(c2ccc(O)c(OC)c2)NC(=S)NC1(O)C(F)(F)F (stereo not drawn)	-3% (inactive)
c1ccc2[nH]c(N3CCOCC3)nc2c1	-5% (inactive)
CCOC(=O)/C(C(=O)Nc1ccccc1Cl)=C1/NC(C)(C)Cc2ccccc21	18.6% (inactive)
COc1cc(/C=C2\SC(=S)NC2=O)ccc1OS(=O)(=O)c1ccccc1	29.8% (inactive)
Cc1ccccc1N=Cc1c(O)n(-c2nccs2)c(=O)c2ccccc12	0.5% (inactive)
O=C(CN1CCN(c2ccccc2)CC1)Nc1ccc(-n2cnnn2)cc1	108% (active)
COc1ccccc1N1C(=N)S/C(=C\c2ccc(-c3ccccc3C(=O)O)o2)C1=O	-36.9% (inactive)
O=C(O)CCN=Cc1c(O)c2ccccc2oc1=O	7.6% (inactive)
COc1ccc(NC(=O)N2CCCC2C(=O)Nc2ccc(C)cc2)cc1 (stereo not drawn)	1.2% (inactive)
Cn1c(SCC(=O)N2CCc3ccccc32)nnc1-c1ccc(S(=O)(=O)N2CCCC2)cc1	18.8% (inactive)
Cc1ccc(N(C(=O)c2cc3ccccc3oc2=O)C2C=CS(=O)(=O)C2)cc1 (stereo not drawn)	13.3% (inactive)

Compound	inhibition
O=C1c2ccccc2C(=O)N1c1ccc(-c2nc3ccccc3o2)cc1	-2.8% (inactive)
O=[N+]([O-])c1c(NCCCO)cc(SCc2ccco2)c2nonc12	20.8% (inactive)
Cc1ccc(CC2CC(=O)N(C(Cc3ccccc3)C(=O)O)C2=O)cc1 (stereo not drawn)	0.9% (inactive)
COc1cccc(/C=N/N2CCOCC2)c1O	4.9% (inactive)
O=[N+]([O-])c1c(NCCCO)cc(Sc2ccc(Cl)cc2)c2nonc12	50.2% (active)
CN(C)c1ccc(N=Cc2ccco2)cc1	44.6% (inactive)
Cc1cc(C)c2cc(CNC3CCCC3)c(Cl)nc2c1	8.6% (inactive)
CNC(=S)N(CCc1c(C)[nH]c2ccc(OC)cc12)Cc1cccnc1	16% (inactive)
O=C(COC(=O)CCOc1ccccc1)Nc1ncc(Cl)cc1Cl	-1% (inactive)
NNC(=O)c1cccc(O)c1	10% (inactive)
Oc1c(C(c2ccccc2Cl)N2CCCC2)ccc2cccnc12 (stereo not drawn)	32.1% (inactive)
COc1ccc(/C=N/NC(=O)c2ccccc2)cc1CN1CCN(c2ccc(F)cc2)CC1	-6.3% (inactive)
O=C(Nc1nc2c(s1)CCCC2)c1nn(Cc2ccccc2)c(=O)c2ccccc12	0.4% (inactive)
CC(=O)N(C)c1nnc(-c2ccccn2)s1	-0.7% (inactive)
COC(=O)c1ccc(CN(C)S(=O)(=O)c2ccc(C)cc2)o1	-1.6% (inactive)
CCc1c(C)sc(NC(=O)Cn2nc(C)c([N+](=O)[O-])c2C)c1C(N)=O	53.3% (active)
COC(=O)C1=C(C(=O)OC)SC(=C2C(=S)C(C)(C)N(C(=O)C3CC3)c3ccccc32)S1	71.6% (active)
O=c1c2ccccc2nc2c3ccccc3c(NCc3cccnc3)nn12	6.3% (inactive)
CCC(CC)=C(C#N)C(=O)NC1CCCCC1	-12.5% (inactive)
Clc1ccccc1-c1nnc2sc(-c3ccc4c(c3)OCO4)nn12	50.8% (active)
Cc1cc(N/N=C/c2ccccc2)nc(NCc2ccccc2)n1	21.5% (inactive)
COc1ccc(CNC(=O)C/C(C)=N/NC(=O)Cc2ccc(OC)cc2)cc1	-4% (inactive)
COc1cc2c(cc1OC)C1(Nc3c-2c(Cc2ccccc2)nn3-c2ccccc2)C(=O)Nc2ccccc21 (stereo not drawn)	9.3% (inactive)
Cc1ccc(CN(c2ccc(C(=O)NCc3cccnc3)cc2)S(C)(=O)=O)cc1	-2.9% (inactive)
C[C@@H]1CN=C2N(CCNC(=O)CCC3CCCCC3)[C@H](Cc3ccc(O)cc3)CN21	85.3% (active)

Compound	inhibition
Cc1cc(C)nc(NC(=O)c2c(-c3c(Cl)cccc3Cl)noc2C)n1	9.1% (inactive)
CN1c2ccsc2C(O)=C(C(=S)Nc2ccccc2)S1(=O)=O	19.6% (inactive)
Oc1ccc(CNc2ccccc2F)c2cccnc12	45.3% (inactive)
Cc1ccc(NS(=O)(=O)c2cc(NC(=O)c3ccc4c(c3)NC(=O)CS4)ccc2C)c(C)c1	41.1% (inactive)
CC(=O)c1ccc(NC(=S)N2CCN(CCN3C(=O)c4cccc5cccc(c45)C3=O)CC2)cc1	10.7% (inactive)
COC(=O)C1=C(C)N(Cc2ccco2)C(=O)/C1=C\c1ccc(N(C)C)cc1	63.9% (active)
CN1CCN(C(c2cccnc2)c2ccc3cccnc3c2O)CC1 (stereo not drawn)	39.6% (inactive)
COc1cc2c(C#N)c(N3CCCCC3)nc(N)c2c(N)n1	66.7% (active)
O=c1c2c([nH]c3ccc(Br)cc13)CCCC2	-15.1% (inactive)
COc1ccc(O)c(/C=N/n2c(-c3ccco3)csc2=Nc2cccnc2)c1	11.8% (inactive)
CC(=O)N1C(=O)c2cccc3cccc(c23)C(=O)N1C(C)=O	9.5% (inactive)
COc1ccc(NS(=O)(=O)c2ccc(N3CCOCC3)c(NC(=O)c3ccc(F)cc3)c2)cc1	11.8% (inactive)
CCOc1cc(C(=O)Nc2cccc(C(C)=O)c2)ccc1OCC(=O)N1CCCCC1	8.7% (inactive)
CCN1c2ccccc2N(C)C1(C)c1ccccc1 (stereo not drawn)	61.2% (active)
CCOC(=O)C1=C(C)Nc2ccccc2N=C1NC(=O)/C=C/c1ccc(OC)cc1OC	19.3% (inactive)
Cn1cnnc1SCC(=O)Nc1ccccc1F	-2% (inactive)
CO[C@H]1C=CO[C@@]2(C)Oc3c(C)c(O)c4c(O)c(c(C=NN5CCN(C)CC5)c(O)c4c3C2=O)NC(=O)C(C)=CC=C[C@H](C)[C@H](O)[C@@H](C)[C@@H](O)[C@@H](C)[C@H](OC(C)=O)[C@@H]1C	7% (inactive)
COc1cccc(C(c2sc3nc(C)nn3c2O)N2CCC3(CC2)OCCO3)c1 (stereo not drawn)	5.1% (inactive)
COc1ccc(N2C(=S)NC(C)(C)CC2(C)c2ccc(OC(C)=O)cc2OC(C)=O)cc1 (stereo not drawn)	-2.5% (inactive)
CCN(CC)S(=O)(=O)c1ccc(N2CCOCC2)c(NC(=O)c2cc(-c3ccccn3)nc3ccccc23)c1	15.6% (inactive)
CCc1nc(SC)[nH]c(=O)c1C	-10.9% (inactive)
O=C(CCn1ccnc1)Nc1ccc2ccccc2c1	13.1% (inactive)
CCOC(=O)c1cnc2ccccc2c1NCCO	-1.9% (inactive)

— PubChem BioAssay AID1209 (Sanford-Burnham Center for Chemical Genomics, 2008)
